Source: PubChem BioAssay
p-CIP stab down = p/CIP-EGFP fusion destabilizers, primary screen, fluorescence, F442A cells | Q05BA5 | decrease of EGFP signal, % at 10 µM | 290,000 compounds, 0.01% hits | AID 1984, 2009 | 16 h;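 active means EGFP signal decrease of at least 30% at 10 µM or well 3 SD below plate mean, unless failing retest; inactive means the rest, including hits failing retest or dose response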
HSV augment = enhancers of HSV replication in host cells, fold increase, host cell viability | HSV replication augmentation in cells | maximum fold increase | 220,000 compounds, 0.005% hits | AID 1956, 2009; in the data active means maximum fold increase above about 1.5; inconclusive means no clear call, values can overlap the other calls; tested in PC3 cells
CR mimetic SO = reduction of superoxide in aged yeast, primary screen, HTS. S. cerevisiae aged cells, superoxide DHE fluorescence; stronger effect = lower value. superoxide response (% of plate mean), % at 10 µM. 330,000 compounds, 0.18% hits. AID 2690, 2010;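 active means superoxide response under a set limit, about three screen SD below normal, cut at about 65% in these data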;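 further: yeast aged for seven days with compound at 30 °C before DHE staining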
MIN6 prolif = inducers of MIN6 beta-cell proliferation, primary screen, ATP luminescence, uHTS; MIN6 cells proliferation, ATPlite luminescence, 48 h; cells starved in 0.2% serum; 100% = growth in 10% serum; AID 2380, 2010; proliferation, % at 10 µM; 330,000 compounds, 0.29% hits;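 active means compounds whose signal lies at least 3.5 SD above the mean of all wells on their plate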
V-ATPase pH = regulators of yeast V-ATPase proton pumping, primary screen, pHLuorin cytosolic pH fluorescence | S. cerevisiae | response, % at 10 µM | 350,000 compounds, 0.37% hits | AID 504577, 2011; in the data active means response mostly above about 7.3%, no sharp cut-off; inactive means mostly below about 5.4%; further: actives read high
Cardio protect = cardioprotection against H2O2-induced cell death, primary screen, uHTS, H9c2 cells, ATPLite luminescence; H9c2 cardiomyocytes, H2O2 injury protection, 2 h; protection from H2O2 cell death, % at 20 µM; 360,000 compounds, 0.63% hits;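 active means compounds giving at least 50% protection of heart cells from peroxide-induced death in the single-dose screen, raw or plate-pattern-corrected value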
Hits are given with their value; 0 = inactive; ? = inconclusive; - = not tested or not shown. Shown are actives, neighbours in structure and some others; about 1.4% of the full set was active somewhere.

SMILES	p-CIP stab down	HSV augment	CR mimetic SO	MIN6 prolif	V-ATPase pH	Cardio protect
CCn1c(NC(=O)/C=C/c2ccc(F)cc2)nc2ccccc21	0	-	0	0	0	74.5
Cc1ccccc1NC(=O)c1cc2ccccc2o1	0	-	0	0	14	0
Cc1onc(-c2c(Cl)cccc2Cl)c1C(=O)N/N=C(\N)COc1ccc(Cl)cc1	0	0	0	0	0	70
Cc1ccccc1NC(=O)Cc1nc(COC(=O)CCNS(=O)(=O)c2ccccc2)cs1	-	-	0	0	0	0
CSc1nsc(SC)c1C(=O)N1CCN(S(=O)(=O)c2ccc(C)cc2)C1C(C)C (configuration not stated)	0	0	0	0	0	83
CCc1nc(N)c(C#N)c(-c2cccnc2)c1C	0	0	0	0	0	0
CCN1CCN(C(=O)C2CCN(S(=O)(=O)c3ccc(Br)cc3)CC2)CC1	0	-	0	0	0	0
Cc1cc(-c2ccccc2)nc(N/N=C/c2ccccc2F)n1	0	-	0	0	0	0
COCCn1c(=NC(=O)c2nc3ccccc3s2)sc2cc(S(C)(=O)=O)ccc21	0	0	0	0	0	58
O=C(Nc1ccccc1)c1cc(C2CCCCN2S(=O)(=O)Cc2cccc(C(F)(F)F)c2)on1 (configuration not stated)	-	-	-	-	-	0
Cc1cc(C)n2nc(C(=O)N/N=C/c3c4ccccc4cc4ccccc34)nc2n1	0	0	0	0	0	64
CC(C)(C)C(=O)Nc1nc2c(c(=O)[nH]1)CCCC2	0	0	0	0	0	0
O=C(CC1CC2CCC1C2)Nc1nc(-c2ccccn2)cs1 (configuration not stated)	0	0	0	0	0	53
O=c1[nH]nc(CNc2ccc(C(F)(F)F)cc2)c2ccccc12	0	0	0	0	0	68.7
CCOC(=O)/C(C#N)=C1/C=CN(Cc2ccccc2)C=N1	0	0	0	0	0	0
Cc1ccc(NCc2ccc(O)c3ncccc23)cc1C	0	0	0	0	0	62.6
CC1CCCCC1NC(=O)Cn1c(CN2CCCCC2)nc2ccccc2c1=O (configuration not stated)	0	0	0	0	0	0
Cc1ccc(O)c(C(=O)CC(=O)c2ccc(C(C)(C)C)cc2)c1	0	-	0	0	0	56.9
Cc1ccc(C(c2c(C)n(C)n(-c3ccccc3)c2=O)c2c(C)n(C)n(-c3ccccc3)c2=O)s1	0	0	0	0	0	59.2
COc1cc(C2C3=C(CC(C)(C)CC3=O)N(C)C3=C2C(=O)CC(C)(C)C3)cc(Br)c1O	0	-	0	0	0	0
O=C(NC1CC1)C1CC(=O)N(c2ccccc2)C1 (configuration not stated)	0	-	0	0	0	0
COc1cc2nc(NCC3CCCO3)n3nc(-c4cccnc4)nc3c2cc1OC (configuration not stated)	0	-	0	0	0	91
CC1CCN(S(=O)(=O)c2ccc(C(=O)Nc3nnc(C4=COCCO4)o3)cc2)CC1	0	-	0	0	0	0
CC1=C(C)CC(C(=O)Nc2ccc3c(c2)OCO3)C(C(=O)O)C1 (configuration not stated)	0	0	0	0	0	0
CCOc1ccc2[nH]c(=O)c(CN(Cc3ccco3)C(CC)c3nnnn3Cc3ccccc3)cc2c1 (configuration not stated)	0	0	0	0	0	86
SMILES	p-CIP stab down	HSV augment	CR mimetic SO	MIN6 prolif	V-ATPase pH	Cardio protect
Oc1c(Br)cc(Cl)cc1C=Nc1ccccc1Br	0	0	0	0	0	72
CC(C)OC(=O)CSc1nnc(-c2cnccn2)n1Cc1ccco1	0	0	0	0	0	0
CC(C)c1ccc(NC(=O)C2CCCCC2C(=O)O)cc1 (configuration not stated)	0	-	0	0	14	0
COc1cccc(C(NC(C)=O)c2nc(-c3cccc(C(=O)O)c3)cs2)c1 (configuration not stated)	-	-	-	-	-	0
CC(CC(=O)Nc1ccc2c(c1)c(=O)n(C)n2Cc1ccc(F)cc1)C(F)(F)F (configuration not stated)	-	-	-	-	-	0
O=C(CN1CCN(Cc2ccccc2)CC1)NNC(=O)c1ccccc1	-	-	0	0	0	0
CCCC/C(O)=C1\C(=O)CC(C)(C)CC1=NCCCCCC(=O)O	0	0	0	0	0	0
Cc1c(O)ccc(/C(Cc2ccc3ccccc3n2)=N\N)c1O	0	0	0	0	0	63.2
O=C1COc2ccc(C(=O)COC(=O)Cc3ccsc3)cc2N1	0	0	0	0	0	0
CC(C#N)N1CCN(S(=O)(=O)c2ccc3c(c2)CCC3)CC1 (configuration not stated)	-	-	0	0	0	0
CC(C)(C)C1CCc2sc(C(=O)NNC(=O)CCl)cc2C1 (configuration not stated)	0	0	-	-	0	0
CCC(c1nnnn1CCc1ccccc1)N(Cc1ccco1)Cc1cc2cccc(C)c2[nH]c1=O (configuration not stated)	0	0	0	0	0	0
COc1ccc(C(=O)NN/C=C/C(=O)c2ccc(Br)cc2)cc1	-	-	-	-	0	58.5
COc1ccc2cc3cc(C(=O)Nc4cc(OC)c(OC)c(OC)c4)oc3nc2c1	0	0	0	0	0	58
Cn1c(CC(O)c2nc3ccccc3n2C)nc2ccccc21 (configuration not stated)	-	-	-	-	0	0
O=C(COC(=O)/C=C/c1cn(-c2ccccc2)nc1-c1ccc2c(c1)OCCO2)NC1CCS(=O)(=O)C1 (configuration not stated)	0	0	0	0	0	56.8
N#C/C(=C\c1cn(-c2ccccc2)nc1-c1cccnc1)c1nnc2n1CCCCC2	0	0	0	0	0	51
COc1ccc(C(=O)COC(=O)Cn2[nH]c(=O)c3ccccc3c2=O)c(OC)c1	-	-	0	0	0	61.5
COc1cc(-c2nnc(COC(=O)c3cc(C)nc4ccc(C)cc34)o2)cc(OC)c1OC	0	0	0	0	0	70.8
CCOc1cc(/C=N/NC(N)=O)cc(Br)c1OCC(=O)Nc1cccc2ccccc12	0	0	0	0	0	57
COc1ccc2[nH]c(=O)c(CN(Cc3ccco3)Cc3nnnn3Cc3ccccc3)cc2c1	0	0	0	0	0	66
Cn1c(=O)c2c(nc(NCc3cccnc3)n2Cc2cccc(C(F)(F)F)c2)n(C)c1=O	0	0	0	0	0	73
CC(C)c1ccc(/C=C/C(=O)NC(=S)NN2CCOCC2)cc1	0	-	0	0	0	0
